Tests used:
Experiment in all cases: log2 ratio of Biotin-Ahx-Ub-VS probe labelling (fragment/DMSO); higher = less target engagement (more negative = stronger competition), active = hit call of the paper (q ≤ 0.05, log2 ratio ≤ -1)
Conditions in all cases: compound concentration: 200 uM; treatment time: 3 h
[1] = biological target: USP34 (UniProt Q70CQ2)
In short: (§1)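 Labelled DUBs from HEK293T lysate were NeutrAvidin-enriched, digested with LysC and trypsin, and run by diaPASEF LC-MS/MS. Before that, each 495 µg sample in Tris/CHAPS/IGEPAL buffer with protease inhibitors was treated in triplicate with fragment at 200 µM or vehicle for 3 h, then with Biotin-Ahx-Ub-VS at 0.5 µM final for 1 h. Values are average log2 ratios of fragment over vehicle by unpaired t-test, based on global-median-normalised Spectronaut label-free quantities from proteins with ≥2 unique peptides.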

[2] = biological target: T1, USP36 (UniProt Q9P275)
T1 sequence (whole entry): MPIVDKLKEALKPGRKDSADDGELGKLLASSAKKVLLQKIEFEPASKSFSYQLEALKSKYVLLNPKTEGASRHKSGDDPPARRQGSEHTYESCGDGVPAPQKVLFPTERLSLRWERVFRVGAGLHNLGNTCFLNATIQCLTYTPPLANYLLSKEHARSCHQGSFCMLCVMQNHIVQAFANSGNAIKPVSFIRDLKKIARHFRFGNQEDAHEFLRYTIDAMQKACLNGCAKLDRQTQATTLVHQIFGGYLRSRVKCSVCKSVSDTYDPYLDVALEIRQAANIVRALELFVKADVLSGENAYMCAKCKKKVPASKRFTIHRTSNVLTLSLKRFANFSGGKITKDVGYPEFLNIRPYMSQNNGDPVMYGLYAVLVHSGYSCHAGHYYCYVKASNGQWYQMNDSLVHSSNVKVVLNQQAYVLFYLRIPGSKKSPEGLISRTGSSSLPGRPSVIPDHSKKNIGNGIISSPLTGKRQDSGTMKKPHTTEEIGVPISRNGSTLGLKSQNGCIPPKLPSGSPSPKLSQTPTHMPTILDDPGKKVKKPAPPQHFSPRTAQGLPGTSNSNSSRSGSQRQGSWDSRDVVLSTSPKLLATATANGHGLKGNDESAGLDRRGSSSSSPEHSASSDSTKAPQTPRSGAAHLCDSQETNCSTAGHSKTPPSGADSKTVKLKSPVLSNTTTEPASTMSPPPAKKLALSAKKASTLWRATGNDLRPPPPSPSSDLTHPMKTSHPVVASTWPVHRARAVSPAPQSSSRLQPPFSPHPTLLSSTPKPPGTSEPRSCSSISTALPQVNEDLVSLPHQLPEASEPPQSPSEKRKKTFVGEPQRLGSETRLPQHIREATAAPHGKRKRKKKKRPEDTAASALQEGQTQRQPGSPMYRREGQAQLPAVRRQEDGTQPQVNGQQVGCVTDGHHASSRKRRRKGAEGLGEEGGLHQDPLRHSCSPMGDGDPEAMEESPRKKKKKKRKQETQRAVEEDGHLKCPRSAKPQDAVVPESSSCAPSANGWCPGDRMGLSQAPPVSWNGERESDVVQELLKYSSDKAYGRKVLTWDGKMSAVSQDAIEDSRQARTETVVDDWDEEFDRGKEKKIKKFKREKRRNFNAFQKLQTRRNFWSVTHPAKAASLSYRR
In short: as §1

[3] = biological target: T2, USP38 (UniProt Q8NB14)
T2 sequence (whole entry): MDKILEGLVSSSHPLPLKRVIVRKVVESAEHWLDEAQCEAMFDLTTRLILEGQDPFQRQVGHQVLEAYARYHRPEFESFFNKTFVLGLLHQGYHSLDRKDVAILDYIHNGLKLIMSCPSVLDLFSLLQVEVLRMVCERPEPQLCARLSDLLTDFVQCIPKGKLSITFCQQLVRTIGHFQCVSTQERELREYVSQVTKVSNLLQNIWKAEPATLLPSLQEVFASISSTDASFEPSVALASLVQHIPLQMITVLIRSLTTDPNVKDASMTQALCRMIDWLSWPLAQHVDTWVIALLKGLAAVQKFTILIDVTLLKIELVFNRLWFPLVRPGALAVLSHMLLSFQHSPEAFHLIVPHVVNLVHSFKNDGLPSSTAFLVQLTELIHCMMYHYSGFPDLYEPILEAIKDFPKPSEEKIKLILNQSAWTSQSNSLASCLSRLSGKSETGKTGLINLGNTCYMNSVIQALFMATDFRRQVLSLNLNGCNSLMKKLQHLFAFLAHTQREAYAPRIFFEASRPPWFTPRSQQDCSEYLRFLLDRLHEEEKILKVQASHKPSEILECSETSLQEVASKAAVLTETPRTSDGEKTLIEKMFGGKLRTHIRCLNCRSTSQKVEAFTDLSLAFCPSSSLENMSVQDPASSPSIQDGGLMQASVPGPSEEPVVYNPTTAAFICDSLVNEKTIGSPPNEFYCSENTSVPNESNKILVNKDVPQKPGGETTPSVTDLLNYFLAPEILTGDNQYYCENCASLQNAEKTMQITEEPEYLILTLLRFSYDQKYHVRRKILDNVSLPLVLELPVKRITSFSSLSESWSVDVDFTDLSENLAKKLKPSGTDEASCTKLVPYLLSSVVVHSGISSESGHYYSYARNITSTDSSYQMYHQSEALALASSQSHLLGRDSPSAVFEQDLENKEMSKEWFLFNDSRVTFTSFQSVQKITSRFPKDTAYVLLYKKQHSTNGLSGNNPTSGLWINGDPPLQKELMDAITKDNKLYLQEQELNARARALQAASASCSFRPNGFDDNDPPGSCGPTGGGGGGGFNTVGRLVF
In short: as §1

[4] = biological target: T3, USP39 (UniProt Q53GS9)
T3 sequence (whole entry): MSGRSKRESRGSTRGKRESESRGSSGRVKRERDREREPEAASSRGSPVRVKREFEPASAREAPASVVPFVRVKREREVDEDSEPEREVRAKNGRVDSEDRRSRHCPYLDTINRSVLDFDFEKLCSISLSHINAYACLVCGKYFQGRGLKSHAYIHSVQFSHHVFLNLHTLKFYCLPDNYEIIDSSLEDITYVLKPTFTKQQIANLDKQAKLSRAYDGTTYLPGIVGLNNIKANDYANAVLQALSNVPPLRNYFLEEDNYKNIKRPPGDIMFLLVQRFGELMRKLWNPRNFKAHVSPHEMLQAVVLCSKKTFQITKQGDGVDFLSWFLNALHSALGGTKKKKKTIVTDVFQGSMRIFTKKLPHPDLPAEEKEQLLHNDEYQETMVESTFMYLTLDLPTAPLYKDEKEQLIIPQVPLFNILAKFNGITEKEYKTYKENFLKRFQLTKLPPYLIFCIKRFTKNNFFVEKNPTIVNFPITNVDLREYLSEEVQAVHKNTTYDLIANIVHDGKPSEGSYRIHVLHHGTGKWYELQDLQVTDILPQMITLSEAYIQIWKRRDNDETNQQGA
In short: as §1

[5] = biological target: T4, USP4 (UniProt Q13107)
T4 sequence (whole entry): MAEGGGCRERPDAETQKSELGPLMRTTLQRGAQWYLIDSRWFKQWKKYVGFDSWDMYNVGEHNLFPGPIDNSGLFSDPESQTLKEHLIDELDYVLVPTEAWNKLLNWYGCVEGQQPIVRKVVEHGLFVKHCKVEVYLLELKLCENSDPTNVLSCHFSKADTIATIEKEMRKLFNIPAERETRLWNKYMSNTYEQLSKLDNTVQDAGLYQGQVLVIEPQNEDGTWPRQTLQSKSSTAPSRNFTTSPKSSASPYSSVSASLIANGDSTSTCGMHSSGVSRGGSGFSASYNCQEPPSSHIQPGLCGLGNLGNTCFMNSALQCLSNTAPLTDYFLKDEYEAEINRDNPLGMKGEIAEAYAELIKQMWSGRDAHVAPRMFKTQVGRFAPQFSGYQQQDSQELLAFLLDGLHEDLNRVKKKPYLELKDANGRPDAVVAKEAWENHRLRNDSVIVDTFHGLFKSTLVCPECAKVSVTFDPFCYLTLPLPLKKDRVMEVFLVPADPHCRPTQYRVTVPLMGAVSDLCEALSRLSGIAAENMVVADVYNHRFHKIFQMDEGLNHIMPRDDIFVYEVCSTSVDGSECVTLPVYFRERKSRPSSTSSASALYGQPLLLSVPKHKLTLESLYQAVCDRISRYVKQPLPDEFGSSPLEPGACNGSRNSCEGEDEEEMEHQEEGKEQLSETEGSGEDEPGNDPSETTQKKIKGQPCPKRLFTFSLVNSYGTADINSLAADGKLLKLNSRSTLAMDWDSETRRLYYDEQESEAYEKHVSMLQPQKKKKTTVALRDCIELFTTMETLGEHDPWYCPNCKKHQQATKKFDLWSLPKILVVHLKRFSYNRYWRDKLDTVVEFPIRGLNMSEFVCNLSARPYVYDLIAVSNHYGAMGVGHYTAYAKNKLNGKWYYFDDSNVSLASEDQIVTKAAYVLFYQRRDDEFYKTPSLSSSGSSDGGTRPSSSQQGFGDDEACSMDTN
In short: as §1

Measured: log2 ratio of Biotin-Ahx-Ub-VS probe labelling

USP34, sequence (Q70CQ2 whole entry, the tested form may be a part): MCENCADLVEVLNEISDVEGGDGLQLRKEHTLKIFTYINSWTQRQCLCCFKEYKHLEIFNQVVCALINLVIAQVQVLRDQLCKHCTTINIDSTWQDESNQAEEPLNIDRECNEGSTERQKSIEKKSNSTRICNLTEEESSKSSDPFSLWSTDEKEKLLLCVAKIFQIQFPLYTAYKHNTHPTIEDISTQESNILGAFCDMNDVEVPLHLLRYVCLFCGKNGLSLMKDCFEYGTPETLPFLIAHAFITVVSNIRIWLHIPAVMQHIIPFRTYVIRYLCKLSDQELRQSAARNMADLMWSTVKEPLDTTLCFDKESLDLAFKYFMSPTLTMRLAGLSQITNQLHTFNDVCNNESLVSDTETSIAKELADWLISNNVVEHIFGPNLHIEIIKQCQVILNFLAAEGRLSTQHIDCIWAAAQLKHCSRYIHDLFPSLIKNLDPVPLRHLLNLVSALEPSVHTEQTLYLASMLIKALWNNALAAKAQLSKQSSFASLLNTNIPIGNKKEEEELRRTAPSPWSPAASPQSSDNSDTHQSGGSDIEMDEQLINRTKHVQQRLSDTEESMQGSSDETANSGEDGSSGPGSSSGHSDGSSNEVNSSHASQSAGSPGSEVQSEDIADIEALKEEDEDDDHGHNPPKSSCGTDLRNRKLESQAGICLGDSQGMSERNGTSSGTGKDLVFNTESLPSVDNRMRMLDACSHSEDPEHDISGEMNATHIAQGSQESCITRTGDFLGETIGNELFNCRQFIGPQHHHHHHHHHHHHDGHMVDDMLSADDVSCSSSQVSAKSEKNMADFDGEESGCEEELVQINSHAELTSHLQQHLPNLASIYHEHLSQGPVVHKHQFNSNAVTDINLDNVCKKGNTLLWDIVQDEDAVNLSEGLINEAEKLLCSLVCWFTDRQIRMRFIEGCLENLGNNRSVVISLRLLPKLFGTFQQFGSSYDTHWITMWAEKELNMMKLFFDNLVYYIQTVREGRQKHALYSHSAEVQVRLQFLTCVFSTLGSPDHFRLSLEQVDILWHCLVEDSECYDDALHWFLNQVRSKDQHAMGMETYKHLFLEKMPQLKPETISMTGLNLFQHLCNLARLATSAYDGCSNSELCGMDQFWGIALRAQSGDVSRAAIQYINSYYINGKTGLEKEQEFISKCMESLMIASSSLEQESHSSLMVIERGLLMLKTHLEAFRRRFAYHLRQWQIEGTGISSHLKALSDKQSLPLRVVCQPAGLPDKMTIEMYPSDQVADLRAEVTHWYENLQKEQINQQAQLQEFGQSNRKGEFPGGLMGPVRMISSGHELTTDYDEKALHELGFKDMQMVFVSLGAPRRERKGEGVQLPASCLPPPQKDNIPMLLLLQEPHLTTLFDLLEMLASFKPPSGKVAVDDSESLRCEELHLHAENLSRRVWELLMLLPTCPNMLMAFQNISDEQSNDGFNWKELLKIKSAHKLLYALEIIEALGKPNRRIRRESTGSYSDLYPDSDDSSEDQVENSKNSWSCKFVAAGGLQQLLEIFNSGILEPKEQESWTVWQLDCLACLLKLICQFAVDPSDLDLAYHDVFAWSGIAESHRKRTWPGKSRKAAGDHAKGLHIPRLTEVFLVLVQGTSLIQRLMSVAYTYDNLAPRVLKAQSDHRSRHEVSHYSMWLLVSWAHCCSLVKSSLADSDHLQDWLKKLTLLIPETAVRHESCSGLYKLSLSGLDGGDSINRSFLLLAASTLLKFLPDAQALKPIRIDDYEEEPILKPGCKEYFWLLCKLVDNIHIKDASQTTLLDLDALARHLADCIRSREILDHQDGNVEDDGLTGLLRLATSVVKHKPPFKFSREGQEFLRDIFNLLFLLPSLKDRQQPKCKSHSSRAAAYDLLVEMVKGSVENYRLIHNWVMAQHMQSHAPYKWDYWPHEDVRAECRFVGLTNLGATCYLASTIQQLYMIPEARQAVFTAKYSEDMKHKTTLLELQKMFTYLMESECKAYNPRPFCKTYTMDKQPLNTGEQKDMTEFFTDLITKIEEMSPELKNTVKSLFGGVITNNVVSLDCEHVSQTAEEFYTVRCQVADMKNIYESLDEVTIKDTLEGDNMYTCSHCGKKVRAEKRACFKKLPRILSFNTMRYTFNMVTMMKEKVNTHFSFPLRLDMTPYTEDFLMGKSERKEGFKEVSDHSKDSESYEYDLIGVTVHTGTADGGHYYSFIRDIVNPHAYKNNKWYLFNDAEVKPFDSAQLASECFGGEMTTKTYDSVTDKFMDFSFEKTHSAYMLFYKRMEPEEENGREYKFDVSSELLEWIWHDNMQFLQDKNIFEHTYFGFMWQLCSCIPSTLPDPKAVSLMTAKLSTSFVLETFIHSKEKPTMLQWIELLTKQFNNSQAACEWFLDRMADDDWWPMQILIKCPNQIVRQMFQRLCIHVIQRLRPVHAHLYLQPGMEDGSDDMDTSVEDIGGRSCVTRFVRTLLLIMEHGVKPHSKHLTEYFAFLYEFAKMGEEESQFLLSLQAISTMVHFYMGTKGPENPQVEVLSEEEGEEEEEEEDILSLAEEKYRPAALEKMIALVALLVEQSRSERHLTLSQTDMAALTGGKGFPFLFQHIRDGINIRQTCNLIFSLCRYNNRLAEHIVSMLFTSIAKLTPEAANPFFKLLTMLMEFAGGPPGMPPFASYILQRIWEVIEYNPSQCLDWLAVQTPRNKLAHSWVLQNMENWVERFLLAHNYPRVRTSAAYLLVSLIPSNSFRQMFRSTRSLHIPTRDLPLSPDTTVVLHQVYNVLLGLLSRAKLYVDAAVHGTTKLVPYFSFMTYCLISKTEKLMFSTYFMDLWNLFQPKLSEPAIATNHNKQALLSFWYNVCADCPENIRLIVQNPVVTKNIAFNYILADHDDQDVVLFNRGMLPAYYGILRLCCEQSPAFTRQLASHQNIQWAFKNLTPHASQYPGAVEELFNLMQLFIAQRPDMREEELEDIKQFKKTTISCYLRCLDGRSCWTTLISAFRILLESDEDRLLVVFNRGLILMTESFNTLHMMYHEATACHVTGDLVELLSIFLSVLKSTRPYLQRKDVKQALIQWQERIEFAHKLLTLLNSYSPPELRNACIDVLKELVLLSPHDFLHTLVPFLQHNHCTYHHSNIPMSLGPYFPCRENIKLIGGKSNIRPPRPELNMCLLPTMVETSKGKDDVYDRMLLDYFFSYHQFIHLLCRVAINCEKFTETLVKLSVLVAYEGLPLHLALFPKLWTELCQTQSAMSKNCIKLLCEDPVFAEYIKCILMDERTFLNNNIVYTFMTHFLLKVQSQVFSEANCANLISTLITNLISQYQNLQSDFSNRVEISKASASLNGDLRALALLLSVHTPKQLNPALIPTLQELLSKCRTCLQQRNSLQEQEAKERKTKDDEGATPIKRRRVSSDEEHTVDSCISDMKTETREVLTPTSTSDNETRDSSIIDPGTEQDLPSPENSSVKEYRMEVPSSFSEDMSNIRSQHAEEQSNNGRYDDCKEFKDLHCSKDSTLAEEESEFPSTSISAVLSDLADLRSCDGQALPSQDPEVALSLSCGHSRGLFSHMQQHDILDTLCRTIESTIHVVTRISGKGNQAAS

O=C(CCl)NCc1ccc(N2CCOCC2)c(F)c1
inactive: [1] -0.0627 | [2] -0.165 | [3] 0.104 | [4] 0.0411 | [5] 0.263

From the supplement of paper PMC11732987, “Enantioselective OTUD7B fragment discovery through chemoproteomics screening and high-throughput optimisation” (Communications Chemistry, 2025)
